Data: PubChem BioAssay AID1159580 (chemical genetic matrix, 2015)
Screen size: about 5,500 compounds; about 2,000 (36%) were called active. Roughly 18% stayed inconclusive and do not appear here. Cut-off read from the data, not from the text of the source: active = normalized growth mostly below about 0.91 (no sharp cut-off); inconclusive = no clear call, values can overlap the other calls; inactive = mostly above about 0.92. The list shows a part of the results.

Assay: chemical genetic growth profiling, strain panel (AID 1159580);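 note: tested at 20 µM; growth read once vehicle control cultures reached saturation at 30 °C; 1 = growth at the plate median or of vehicle wells; lower values mean less growth of the strain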
Conditions: growth OD

Measured: normalized growth

O=c1cc(-c2ccc(O)cc2)oc2cc(O[C@@H]3O[C@H](CO)[C@@H](O)[C@H](O)[C@H]3O)cc(O)c12
inactive: S. cerevisiae deletion strains, locus YJR075W, strain HOC1, hits give low values 0.993 | S. cerevisiae deletion strains, locus YKL009W, strain mrt4, hits give low values 0.936 | S. cerevisiae deletion strains, locus YKL068W, hits give low values 0.989 | S. cerevisiae deletion strains, locus YKL085W, strain MDH1 (second series), hits give low values 0.974 | S. cerevisiae deletion strains, locus YKL085W, strain MDH1, hits give low values 0.974 | S. cerevisiae deletion strains, locus YKL160W, strain elf1, hits give low values 0.985 | S. cerevisiae deletion strains, locus YKR001C, strain vps1, hits give low values 0.958 | S. cerevisiae deletion strains, locus YKR026C, strain gcn3, hits give low values 1.01 | S. cerevisiae deletion strains, locus YKR091W, strain srl3, hits give low values 1 | S. cerevisiae deletion strains, locus YLL001W, strain dnm1, hits give low values 1.01 | S. cerevisiae deletion strains, locus YLL026W, hits give low values 1.01 | S. cerevisiae deletion strains, locus YLL041C, strain sdh2, hits give low values 1 | S. cerevisiae deletion strains, locus YLR027C, strain aat2, hits give low values 0.997 | S. cerevisiae deletion strains, locus YLR039C, strain RIC1, hits give low values 0.996 | S. cerevisiae deletion strains, locus YLR058C, strain SHM2, hits give low values 0.989 | S. cerevisiae deletion strains, locus YLR102C, strain apc9, hits give low values 0.968 | S. cerevisiae deletion strains, locus YLR113W, strain HOG1, hits give low values 1.03 | S. cerevisiae deletion strains, locus YLR221C, strain rsa3, hits give low values 1.04 | S. cerevisiae deletion strains, locus YLR258W, strain gsy2, hits give low values 0.996 | S. cerevisiae deletion strains, locus YLR262C, strain YPT6 (second series), hits give low values 1.02 | S. cerevisiae deletion strains, locus YLR262C, strain YPT6, hits give low values 0.971 | S. cerevisiae deletion strains, locus YLR268W, strain sec22, hits give low values 0.963 | S. cerevisiae deletion strains, locus YLR320W, strain mms22, hits give low values 1.05 | S. cerevisiae deletion strains, locus YLR330W, strain CHS5, hits give low values 0.985 | S. cerevisiae deletion strains, locus YLR342W, strain FKS1 (second series), hits give low values 0.98 | S. cerevisiae deletion strains, locus YLR342W, strain FKS1, hits give low values 1.01 | S. cerevisiae deletion strains, locus YLR357W, strain rsc2, hits give low values 1.01 | S. cerevisiae deletion strains, locus YLR370C, strain arc18, hits give low values 0.976 | S. cerevisiae deletion strains, locus YLR371W, strain rom2, hits give low values 0.964 | S. cerevisiae deletion strains, locus YLR384C, strain iki3, hits give low values 1.01 | S. cerevisiae deletion strains, locus YLR418C, strain cdc73, hits give low values 0.964 | S. cerevisiae deletion strains, locus YML016C, strain PPZ1, hits give low values 0.988 | S. cerevisiae deletion strains, locus YML032C, strain rad52, hits give low values 0.973 | S. cerevisiae deletion strains, locus YML120C, strain ndi1, hits give low values 0.986 | S. cerevisiae deletion strains, locus YML124C, strain tub3, hits give low values 0.983 | S. cerevisiae deletion strains, locus YMR058W, strain fet3, hits give low values 1.02 | S. cerevisiae deletion strains, locus YMR078C, strain ctf18, hits give low values 1.01 | S. cerevisiae deletion strains, locus YMR125W, strain sto1, hits give low values 0.968 | S. cerevisiae deletion strains, locus YMR129W, hits give low values 1 | S. cerevisiae deletion strains, locus YMR205C, strain PFK2, hits give low values 1.01 | S. cerevisiae deletion strains, locus YMR223W, strain ubp8, hits give low values 1.01 | S. cerevisiae deletion strains, locus YMR231W, strain pep5, hits give low values 1 | S. cerevisiae deletion strains, locus YMR307W, strain GAS1, hits give low values 1.02 | S. cerevisiae deletion strains, locus YNL067W, strain RPL9B, hits give low values 1.01 | S. cerevisiae deletion strains, locus YNL071W, strain lat1, hits give low values 0.995 | S. cerevisiae deletion strains, locus YNL153C, strain GIM3, hits give low values 1 | S. cerevisiae deletion strains, locus YNL183C, strain NPR1, hits give low values 0.975 | S. cerevisiae deletion strains, locus YNL209W, strain ssb2, hits give low values 0.994 | S. cerevisiae deletion strains, locus YNL233W, strain BNI4, hits give low values 0.987 | S. cerevisiae deletion strains, locus YNL248C, strain rpa49, hits give low values 1.08 | S. cerevisiae deletion strains, locus YNL250W, strain rad50, hits give low values 0.98 | S. cerevisiae deletion strains, locus YNL271C, strain bni1, hits give low values 0.975 | S. cerevisiae deletion strains, locus YNL298W, strain CLA4, hits give low values 0.98 | S. cerevisiae deletion strains, locus YNL307C, strain MCK1, hits give low values 0.973 | S. cerevisiae deletion strains, locus YNL322C, strain KRE1 (second series), hits give low values 0.993 | S. cerevisiae deletion strains, locus YNL322C, strain KRE1, hits give low values 0.987 | S. cerevisiae deletion strains, locus YNR049C, strain mso1, hits give low values 1.03 | S. cerevisiae deletion strains, locus YNR052C, strain pop2, hits give low values 0.997 | S. cerevisiae deletion strains, locus YOL012C, strain htz1 0.98 | S. cerevisiae deletion strains, locus YOL147C, strain pex11, hits give low values 0.978 | S. cerevisiae deletion strains, locus YOR001W, strain rrp6, hits give low values 1.04 | S. cerevisiae deletion strains, locus YOR061W, strain CKA2, hits give low values 0.979 | S. cerevisiae deletion strains, locus YOR069W, strain VPS5, hits give low values 0.978 | S. cerevisiae deletion strains, locus YOR070C, strain gyp1, hits give low values 1.02 | S. cerevisiae deletion strains, locus YOR080W, strain dia2, hits give low values 1.01 | S. cerevisiae deletion strains, locus YOR083W, strain WHI5, hits give low values 0.974 | S. cerevisiae deletion strains, locus YOR106W, strain vam3, hits give low values 0.966 | S. cerevisiae deletion strains, locus YOR136W, strain idh2, hits give low values 0.958 | S. cerevisiae deletion strains, locus YOR144C, strain elg1, hits give low values 0.98 | S. cerevisiae deletion strains, locus YOR184W, strain ser1, hits give low values 1 | S. cerevisiae deletion strains, locus YOR231W, strain MKK1, hits give low values 1.05 | S. cerevisiae deletion strains, locus YOR265W, strain rbl2, hits give low values 1.01 | S. cerevisiae deletion strains, locus YOR270C, strain vph1, hits give low values 1.06 | S. cerevisiae deletion strains, locus YOR290C, strain snf2, hits give low values 0.961 | S. cerevisiae deletion strains, locus YOR316C, strain cot1, hits give low values 0.969 | S. cerevisiae deletion strains, locus YPL051W, strain arl3, hits give low values 1.03 | S. cerevisiae deletion strains, locus YPL078C, strain atp4, hits give low values 0.968 | S. cerevisiae deletion strains, locus YPL106C, strain sse1, hits give low values 1 | S. cerevisiae deletion strains, locus YPL240C, strain hsp82, hits give low values 1.01 | S. cerevisiae deletion strains, locus YPL241C, strain CIN2, hits give low values 0.994 | S. cerevisiae deletion strains, locus YPL256C, strain CLN2, hits give low values 1 | S. cerevisiae deletion strains, locus YPR119W, strain clb2, hits give low values 0.989 | S. cerevisiae deletion strains, locus YPR141C, strain kar3, hits give low values 0.968 | S. cerevisiae deletion strains, locus YPR163C, strain tif3, hits give low values 0.982 | S. cerevisiae deletion strains, locus YPR167C, strain met16, hits give low values 0.979 | S. cerevisiae deletion strains, strain wtn01, hits give low values 0.955 | S. cerevisiae strains, strain wild type, hits give low values 0.993
